Experiment [1] can be described thus: optical density shifts of acrAB sulA E. coli – strain DRC41, OD650, 48 h, E. coli filamentation inducer project, primary screen (AID 1152).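 Also: E. coli MC1000 strain DRC41 lacking acrAB efflux pump and sulA.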 To be noted: higher = more signal, called active from +8 up or from −8 down.
Experiment [2] in a line: probe aLefty1 binding on compound microarray – biochemical, small-molecule microarray, 635/667 nm fluorescence, primary screen (AID 1153).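 Also: score merges spot fluorescence with signal-to-noise ratio from the scanned slide images.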 To be noted: higher = more signal.
Experiment [3] in a line: plasmodial surface anion channel blockers, osmotic lysis – cell-based, P. falciparum Indochina, OD700, 1 h, primary screen (AID 1154). To be noted: P. falciparum Indochina infected RBC osmotic lysis, higher = more signal, called active from +8 up or from −8 down.
Experiment [4] in a line: plasmodial surface anion channel blockers, osmotic lysis – cell-based, P. falciparum Indochina, OD700, 2 h, primary screen (AID 1155).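 Also: lysis reports solute entry through the parasite surface anion channel PSAC.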 To be noted: P. falciparum Indochina infected erythrocytes, higher = more signal, called active from +8 up or from −8 down.
Experiment [5] is described as follows: changes in parasitized red cell lysis, either direction – P. falciparum Indochina, OD700, 3 h, PSAC antagonist project, primary screen (AID 1156). Particulars: P. falciparum-infected erythrocytes, osmotic lysis, higher = more signal, called active from +8 up or from −8 down.
Experiment [6] in a line: plasmodial surface anion channel blockers, osmotic lysis – cell-based, P. falciparum Indochina, OD700, 18 h, primary screen (AID 1157). To be noted: P. falciparum Indochina infected erythrocytes, osmotic lysis OD700, 18 h; higher = more signal, called active from +8 up or from −8 down.
Experiment [7] is described as follows: S6 kinase pathway phospho-S6 level changes – cell-based, A549, cytoblot, luminescence, serum-stimulated, primary screen (AID 1158).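 Also: serum-stimulated A549 lung adenocarcinoma cells; signal is phosphorylated S6 detected by cytoblot immunostaining with HRP secondary.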 Particulars: 5 h, higher = more signal.
For experiment [8], the target named is NADPH oxidase 2 (Homo sapiens) (UniProt P04839). The experiment can be described thus: compounds shifting NOX2 Amplex Red fluorescence – cell-based, HEK293-NOX2, PMA-stimulated, NOX inhibitor project, primary screen (AID 1159). Also: test concentration not given here. Particulars: 45 min, higher = more signal, called active from +8 up or from −8 down.
The target of experiment [9] is NADPH oxidase 4 (Homo sapiens) (UniProt Q9NPH5). Nature of the experiment: compounds shifting NOX4 Amplex Red fluorescence – cell-based, HEK293-NOX4, tetracycline-induced, NOX inhibitor project, primary screen (AID 1160). To be noted: HEK293-NOX4, Amplex Red H2O2 fluorescence, 45 min; higher = more signal, called active from +8 up or from −8 down.
Experiment [10] addresses NADPH oxidase 5 (Homo sapiens) (UniProt Q96PH1). The experiment can be described thus: compounds shifting NOX5 Amplex Red fluorescence – cell-based, HEK293-NOX5, NOX inhibitor project, primary screen (AID 1161). Particulars: HEK293-NOX5, ionomycin, 45 min, higher = more signal.

The record followed here is PubChem BioAssay.

Values joined by “and” are separate entries in the source; they are usually repeats but may differ in a detail not shown here. Equal entries are not always repeated. Active and inactive are the calls of the source.

Sequence of NADPH oxidase 4 (Homo sapiens) (Q9NPH5 whole entry, looked up): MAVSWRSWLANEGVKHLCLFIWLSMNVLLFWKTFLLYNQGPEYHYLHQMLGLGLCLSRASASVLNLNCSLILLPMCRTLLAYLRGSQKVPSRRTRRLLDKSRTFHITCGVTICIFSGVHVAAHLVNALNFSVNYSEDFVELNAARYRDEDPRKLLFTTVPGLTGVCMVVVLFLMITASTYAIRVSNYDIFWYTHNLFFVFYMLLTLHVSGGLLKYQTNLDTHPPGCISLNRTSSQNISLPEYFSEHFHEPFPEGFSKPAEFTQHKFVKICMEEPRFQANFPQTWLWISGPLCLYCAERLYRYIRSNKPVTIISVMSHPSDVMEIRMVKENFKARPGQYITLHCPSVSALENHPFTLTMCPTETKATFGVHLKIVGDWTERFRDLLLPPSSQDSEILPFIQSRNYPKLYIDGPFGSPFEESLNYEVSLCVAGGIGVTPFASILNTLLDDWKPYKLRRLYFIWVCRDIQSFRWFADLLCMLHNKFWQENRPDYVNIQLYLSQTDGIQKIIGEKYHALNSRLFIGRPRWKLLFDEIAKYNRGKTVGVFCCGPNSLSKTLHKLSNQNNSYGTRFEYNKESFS
Sequence of NADPH oxidase 2 (Homo sapiens) (P04839 whole entry, looked up): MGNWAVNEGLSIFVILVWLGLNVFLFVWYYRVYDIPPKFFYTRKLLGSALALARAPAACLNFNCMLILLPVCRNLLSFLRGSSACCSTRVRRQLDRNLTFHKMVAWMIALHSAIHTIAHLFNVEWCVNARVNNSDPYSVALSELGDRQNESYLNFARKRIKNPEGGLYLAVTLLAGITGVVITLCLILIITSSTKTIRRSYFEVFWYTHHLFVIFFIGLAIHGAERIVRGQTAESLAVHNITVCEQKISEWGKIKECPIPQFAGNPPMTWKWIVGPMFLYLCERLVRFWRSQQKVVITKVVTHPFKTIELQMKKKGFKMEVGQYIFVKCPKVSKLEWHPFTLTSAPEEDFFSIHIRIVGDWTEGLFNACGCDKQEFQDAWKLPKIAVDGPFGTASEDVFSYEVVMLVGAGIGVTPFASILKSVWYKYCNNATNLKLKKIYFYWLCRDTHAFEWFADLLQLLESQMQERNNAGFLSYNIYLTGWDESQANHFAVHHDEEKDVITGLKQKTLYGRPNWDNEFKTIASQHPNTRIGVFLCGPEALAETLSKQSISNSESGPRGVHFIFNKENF
Sequence of NADPH oxidase 5 (Homo sapiens) (Q96PH1 whole entry, looked up): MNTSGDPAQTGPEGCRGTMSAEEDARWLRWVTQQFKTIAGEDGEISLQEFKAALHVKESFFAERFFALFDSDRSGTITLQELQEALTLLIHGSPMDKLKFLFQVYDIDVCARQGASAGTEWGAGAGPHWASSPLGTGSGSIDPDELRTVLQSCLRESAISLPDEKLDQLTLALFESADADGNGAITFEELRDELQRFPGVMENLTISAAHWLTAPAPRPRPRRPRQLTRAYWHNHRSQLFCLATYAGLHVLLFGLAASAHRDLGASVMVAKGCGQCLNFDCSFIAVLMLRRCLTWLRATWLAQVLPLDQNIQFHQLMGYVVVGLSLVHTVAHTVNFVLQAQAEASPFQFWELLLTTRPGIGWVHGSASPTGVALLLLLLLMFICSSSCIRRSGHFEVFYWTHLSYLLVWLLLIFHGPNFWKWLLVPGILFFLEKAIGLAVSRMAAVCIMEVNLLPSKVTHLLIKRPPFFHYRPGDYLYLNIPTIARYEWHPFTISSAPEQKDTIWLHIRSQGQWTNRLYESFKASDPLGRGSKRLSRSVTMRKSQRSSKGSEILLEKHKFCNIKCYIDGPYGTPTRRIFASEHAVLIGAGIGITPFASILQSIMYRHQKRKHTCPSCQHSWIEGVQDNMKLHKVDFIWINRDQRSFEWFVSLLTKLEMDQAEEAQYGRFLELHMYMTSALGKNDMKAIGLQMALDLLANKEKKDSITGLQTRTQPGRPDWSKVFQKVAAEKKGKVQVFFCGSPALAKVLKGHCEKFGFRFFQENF

Take `C=CC[C@@H](O)c1ccc(O)c(F)c1`: the z-score in experiment [1] is -0.024 (inactive) and 1.7 (inactive); in experiment [3] it was 0.92 (inactive) and -0.126 (inactive); in experiment [4], 0.574 (inactive) and -1.54 (inactive); in experiment [5] it was -0.0619 (inactive) and -1.38 (inactive); in experiment [6], 0.476 (inactive) and -2.12 (inactive); in experiment [7] it was 0.0996 and 0.266. Also, the z-score is -0.896 (inactive) and -0.237 (inactive) in experiment [8]; -1.46 (inactive) and 0.42 (inactive) in experiment [9]; -0.436 and 0.271 in [10]. For the same molecule, the composite z-score in [2] is -0.216 and -0.0449.

Consider `CCOC(=O)NN=C1C[C@@H](O)[C@@H](O)[C@@H]2[C@@H]3C(=O)N(Cc4ccccc4)C(=O)[C@@H]3CC[C@@H]12`, for which the z-score in experiment [1] is -2.78 (inactive); in experiment [3], 1.04 (inactive); in [4] it was 0.628 (inactive); in [5] it was 0.979 (inactive); in experiment [6] it was 0.403 (inactive); in [7], -0.154. For the same molecule, the figures for the z-score in experiment [8], in experiment [9] and in experiment [10] were -0.6 (inactive), -0.393 (inactive) and -0.365, respectively. This molecule showed a composite z-score in [2] of -0.641.

`CCC[C@@H]1C[C@@]1(CCC)[C@@H](NC(=O)c1ccc(-c2ccccc2)cc1)c1cccc(Cl)c1`: the z-score in experiment [1] is -2.52 (inactive) and -0.473 (inactive); in experiment [3] it was 2.33 (inactive) and 6.65 (inactive); in [4] it was 0.011 (inactive) and 0.853 (inactive); in [5] it was 0.364 (inactive) and 0.0717 (inactive); in experiment [6], 0.446 (inactive) and 0.691 (inactive); in experiment [7], -0.366 and -0.0422. The z-score in experiment [8] is -1.8 (inactive) and -1.74 (inactive); in experiment [9], -2.39 (inactive) and -5.23 (inactive); in experiment [10], -1.31 and -1.93. Also, the composite z-score in experiment [2] is 2.19 and 0.345.

Turning to `C=CCN(CCCC)C(=O)C1N(C(C)(C)CO)C(=O)C2C(C(=O)O)C3C=CC21O3` (stereo not given), the z-score is -0.2 (inactive) and -0.302 (inactive) in experiment [1]; 0.109 (inactive) and 0.0708 (inactive) in experiment [3]; 0.134 (inactive) and 0.354 (inactive) in experiment [4]; -0.724 (inactive) and -1.27 (inactive) in [5]; 0.0135 (inactive) and -0.109 (inactive) in [6]; 0.301 and -0.335 in experiment [7]. Besides, the z-score is 0.209 (inactive) and 0.495 (inactive) in experiment [8]; 0.0887 (inactive) and -0.0844 (inactive) in experiment [9]; 0.616 and 0.0892 in experiment [10]. Moreover, in experiment [2], the composite z-score is -0.255 and -0.488.

In the case of `C[C@@H]1CC[C@H]2C(=O)N3[C@@H](CC[C@@H](C)[C@@H]3c3ccc(-c4ccco4)cc3)C(=O)N2[C@H]1c1ccc(-c2ccco2)cc1`, the z-score was -0.581 (inactive) and 0.529 (inactive) in experiment [1]; 0.91 (inactive) and 0.469 (inactive) in [3]; -0.0315 (inactive) and -0.262 (inactive) in [4]; 0.0919 (inactive) and 1.71 (inactive) in [5]; -0.364 (inactive) and -0.853 (inactive) in experiment [6]; -0.146 and -0.115 in [7]. Also, the z-score in experiment [8] is 0.331 (inactive) and 0.931 (inactive); in experiment [9], -1.03 (inactive) and 0.685 (inactive); in experiment [10], -0.273 and -1.03. For the same molecule, the composite z-score in experiment [2] is 0.0927 and 0.38.

Take `C=CCN(CCCC)C(=O)C(c1cccs1)N(C(=O)/C=C\C(=O)O)c1ccc(CCO)cc1` (stereo not given): the z-score in experiment [1] is 0.369 (inactive) and 0.133 (inactive); in [3] it was 0.855 (inactive) and 1.03 (inactive); in [4] it was -0.14 (inactive) and -0.182 (inactive); in [5], 0.517 (inactive) and 0.0377 (inactive); in experiment [6], 0.0866 (inactive) and 0.233 (inactive); in [7] it was 0.0768 and 0.0738. In addition, the z-score in experiment [8] is 0.377 (inactive) and 0.12 (inactive); in experiment [9], -0.432 (inactive) and -0.518 (inactive); in [10], 1.18 and -0.0206. Besides, in experiment [2], the composite z-score is -0.279 and -0.147.

In the case of `O=C1[C@H]2[C@H]3[C@H](O)[C@H](O)CC(=NOCc4ccccc4)[C@H]3CC[C@H]2C(=O)N1Cc1ccccc1`, the z-score was -0.925 (inactive) in experiment [1]; 5.58 (inactive) in [3]; 0.42 (inactive) in experiment [4]; 0.224 (inactive) in [5]; -0.456 (inactive) in [6]; 0.741 in [7]. Also, the z-score in experiment [8] is -1.14 (inactive); in experiment [9], -2.92 (inactive); in experiment [10], -2.42. For the same molecule, in [2], the composite z-score is 0.0037.

For the molecule `CN1C(=O)C2CC=C([C@H]3Oc4ccccc4S(=O)(=O)N4CCC[C@@H]34)CC2C1=O` (stereo not given in full), the z-score in [1] is -0.92 (inactive) and -0.225 (inactive); in experiment [3], 0.35 (inactive) and 0.829 (inactive); in experiment [4] it was 0.542 (inactive) and 0.41 (inactive); in [5] it was -0.0363 (inactive) and 0.15 (inactive); in experiment [6], 0.354 (inactive) and 0.133 (inactive); in experiment [7], -0.395 and -0.53. Moreover, the z-score is 0.514 (inactive) and -0.289 (inactive) in experiment [8]; -1.36 (inactive) and -1.47 (inactive) in [9]; -1.31 and -1.46 in experiment [10]. Moreover, the composite z-score in experiment [2] was -0.186 and -0.193.

Consider `CC(C)=NOCc1ccc(-c2cn([C@@H]3COC[C@H]3O)nn2)cc1`, for which the z-score was 0.164 (inactive) in [1]; 11.2 (active) in [3]; 0.536 (inactive) in experiment [4]; -0.725 (inactive) in experiment [5]; 0.296 (inactive) in [6]; -0.119 in [7]. The z-score in experiment [8] is 0.606 (inactive); in experiment [9], 0.0519 (inactive); in [10] it was -0.388. This molecule came in with a composite z-score in experiment [2] of -0.245.

With `COC(=O)[C@@]1(Cc2ccc(F)cc2)[C@H]2c3cc(C(=O)N4CCCC4)n(Cc4c(CO)[nH]cc(C)c4=O)c3C[C@H]2CN1C(=O)c1ccccc1`, the z-score in experiment [1] is -1.7 (inactive) and -1.76 (inactive); in experiment [3], 1.02 (inactive) and 1.15 (inactive); in [4], 0.148 (inactive) and 0.543 (inactive); in experiment [5], 0.63 (inactive) and 0.306 (inactive); in experiment [6], 0.398 (inactive) and 0.57 (inactive); in experiment [7], -0.52 and -0.213. Further, the z-score in experiment [8] was 0.636 (inactive) and 0.617 (inactive); in experiment [9] it was -1.58 (inactive) and -0.346 (inactive); in experiment [10], -2.05 and -0.222. Besides, in experiment [2], the composite z-score is 1.63 and 0.0811.
